# In all, about 5,500 compounds went through this assay and about 2,000 (36%) were called active. Not shown: some 18% with an inconclusive outcome. Some of the results follow. A number with no mark means an inactive call. Cut-off read from the data, not from the text of the source: active = normalized growth mostly below about 0.91 (no sharp cut-off); inconclusive = no clear call, values can overlap the other calls; inactive = mostly above about 0.92.
# Assay: chemical genetic growth profiling, strain panel (AID 1159580);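 note: tested at 20 µM; growth read once vehicle control cultures reached saturation at 30 °C; 1 = growth at the plate median or of vehicle wells; lower values mean less growth of the strain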
# Conditions: S. cerevisiae deletion strains, growth OD
# [1] = locus YAR019C, strain CDC15, hits give low values
# [2] = locus YBL105C, strain PKC1, hits give low values
# [3] = locus YBR135W, strain CKS1, hits give low values
# [4] = locus YBR136W, strain MEC1, hits give low values
# [5] = locus YBR160W, strain CDC28, hits give low values
# [6] = locus YDL017W, strain CDC7, hits give low values
# [7] = locus YDL028C, strain MPS1, hits give low values
# [8] = locus YDL101C, strain DUN1, hits give low values
# [9] = locus YDL108W, strain KIN28, hits give low values
# [10] = locus YDL132W, strain cdc53, hits give low values
# [11] = locus YDL214C, strain PRR2, hits give low values
# [12] = locus YDR052C, strain DBF4, hits give low values
# [13] = locus YDR054C, strain cdc34, hits give low values
# [14] = locus YDR226W, strain ADK1, hits give low values
# [15] = locus YDR477W, strain SNF1, hits give low values
# [16] = locus YER123W, strain YCK3, hits give low values
# [17] = locus YER133W, strain GLC7, hits give low values
# [18] = locus YFL009W, strain cdc4, hits give low values
# [19] = locus YFL029C, strain CAK1, hits give low values
# [20] = locus YFR003C, strain YPI1, hits give low values
# [21] = locus YFR019W, strain FAB1, hits give low values
# [22] = locus YFR028C, strain CDC14, hits give low values
# [23] = locus YGR040W, strain KSS1, hits give low values
# [24] = locus YGR052W, strain FMP48, hits give low values
# [25] = locus YGR092W, strain DBF2, hits give low values
# [26] = locus YHR030C, strain SLT2, hits give low values
# [27] = locus YHR079C, strain IRE1, hits give low values
# [28] = locus YHR082C, strain KSP1, hits give low values
# [29] = locus YHR205W, strain SCH9, hits give low values
# [30] = locus YIL147C, strain SLN1, hits give low values
# [31] = locus YJL095W, strain BCK1, hits give low values
# [32] = locus YJL128C, strain PBS2, hits give low values
# [33] = locus YJL157C, strain FAR1, hits give low values
# [34] = locus YJR016C, strain ILV3, hits give low values
# [35] = locus YJR066W, strain TOR1 (second series), hits give low values
# [36] = locus YJR066W, strain TOR1, hits give low values
# [37] = locus YKL048C, strain ELM1, hits give low values
# [38] = locus YKL067W, strain YNK1, hits give low values
# [39] = locus YKL101W, strain HSL1, hits give low values
# [40] = locus YKL193C, strain SDS22, hits give low values
# [41] = locus YKL203C, strain TOR2, hits give low values
# [42] = locus YLR113W, strain HOG1, hits give low values
# [43] = locus YLR133W, strain CKI1, hits give low values
# [44] = locus YLR403W, strain SFP1, hits give low values
# [45] = locus YML070W, strain DAK1, hits give low values
# [46] = locus YMR001C, strain CDC5, hits give low values
# [47] = locus YMR205C, strain PFK2 (second series), hits give low values
# [48] = locus YMR277W, strain FCP1, hits give low values
# [49] = locus YNL006W, strain LST8, hits give low values
# [50] = locus YNL020C, strain ARK1, hits give low values
# [51] = locus YNL161W, strain CBK1, hits give low values
# [52] = locus YNL183C, strain NPR1, hits give low values
# [53] = locus YNL207W, strain RIO2, hits give low values
# [54] = locus YNL222W, strain SSU72, hits give low values
# [55] = locus YNL307C, strain MCK1 (second series), hits give low values
# [56] = locus YOL078W, strain AVO1, hits give low values
# [57] = locus YOL136C, strain PFK27, hits give low values
# [58] = locus YOR061W, strain CKA2, hits give low values
# [59] = locus YOR119C, strain RIO1, hits give low values
# [60] = locus YOR231W, strain MKK1, hits give low values
# [61] = locus YOR329C, strain SCD5, hits give low values
# [62] = locus YPL031C, strain PHO85, hits give low values
# [63] = locus YPL153C, strain RAD53, hits give low values
# [64] = locus YPL204W, strain HRR25, hits give low values
# [65] = locus YPL209C, strain IPL1, hits give low values
# [66] = locus YPL256C, strain CLN2, hits give low values
# [67] = locus YPR025C, strain CCL1, hits give low values
# [68] = locus YPR106W, strain ISR1, hits give low values
# [69] = locus YPR111W, strain DBF20, hits give low values
# [70] = strain NNK1, hits give low values
# [71] = strain TSCII, hits give low values
structure (smiles),measurement,setting,value
COc1ccc(-c2csc(-c3cccnc3)n2)cc1,normalized growth,[1],0.96
same,normalized growth,[2],0.966
same,normalized growth,[3],0.957
same,normalized growth,[4],0.958
same,normalized growth,[5],0.963
same,normalized growth,[6],0.961
same,normalized growth,[7],0.965
same,normalized growth,[8],0.951
same,normalized growth,[9],0.958
same,normalized growth,[10],0.961
same,normalized growth,[11],0.909
same,normalized growth,[12],0.973
same,normalized growth,[13],0.945
same,normalized growth,[14],0.946
same,normalized growth,[15],0.894
same,normalized growth,[16],0.847
same,normalized growth,[17],0.888
same,normalized growth,[18],0.954
same,normalized growth,[19],0.949
same,normalized growth,[20],0.947
same,normalized growth,[21],0.86
same,normalized growth,[22],0.949
same,normalized growth,[23],0.858
same,normalized growth,[24],0.993
same,normalized growth,[25],0.828
same,normalized growth,[26],0.849 (active)
same,normalized growth,[27],0.889
same,normalized growth,[28],0.954
same,normalized growth,[29],0.955
same,normalized growth,[30],0.961
same,normalized growth,[31],0.884
same,normalized growth,[32],0.966
same,normalized growth,[33],0.914
same,normalized growth,[34],0.955
same,normalized growth,[35],0.857
same,normalized growth,[36],0.891
same,normalized growth,[37],0.958
same,normalized growth,[38],0.912
same,normalized growth,[39],0.928
same,normalized growth,[40],0.948
same,normalized growth,[41],0.904
same,normalized growth,[42],1.01
same,normalized growth,[43],0.915
same,normalized growth,[44],0.877
same,normalized growth,[45],0.912
same,normalized growth,[46],0.959
same,normalized growth,[47],0.907
same,normalized growth,[48],0.95
same,normalized growth,[49],0.968
same,normalized growth,[50],0.903
same,normalized growth,[51],0.963
same,normalized growth,[52],0.882
same,normalized growth,[53],0.949
same,normalized growth,[54],0.953
same,normalized growth,[55],0.888
same,normalized growth,[56],0.948
same,normalized growth,[57],0.915
same,normalized growth,[58],0.929
same,normalized growth,[59],0.948
same,normalized growth,[60],0.906
same,normalized growth,[61],0.957
same,normalized growth,[62],0.876
same,normalized growth,[63],0.883
same,normalized growth,[64],0.852
same,normalized growth,[65],0.963
same,normalized growth,[66],0.901
same,normalized growth,[67],0.958
same,normalized growth,[68],0.958
same,normalized growth,[69],0.956
same,normalized growth,[70],0.957
same,normalized growth,[71],0.952
Brc1ccc(-c2csc(-c3cccnc3)n2)cc1,normalized growth,[1],0.879 (active)
same,normalized growth,[2],0.921
same,normalized growth,[3],0.898
same,normalized growth,[4],0.913
same,normalized growth,[5],0.904
same,normalized growth,[6],0.906
same,normalized growth,[7],0.916
same,normalized growth,[8],0.887 (active)
same,normalized growth,[9],0.904
same,normalized growth,[10],0.854 (active)
same,normalized growth,[11],0.741
same,normalized growth,[12],0.894 (active)
same,normalized growth,[13],0.847 (active)
same,normalized growth,[14],0.884 (active)
same,normalized growth,[15],0.624 (active)
same,normalized growth,[16],0.606 (active)
same,normalized growth,[17],0.561 (active)
same,normalized growth,[18],0.867 (active)
same,normalized growth,[19],0.872 (active)
same,normalized growth,[20],0.904
same,normalized growth,[21],0.677 (active)
same,normalized growth,[22],0.875 (active)
same,normalized growth,[23],0.59 (active)
same,normalized growth,[24],0.704
same,normalized growth,[25],0.456 (active)
same,normalized growth,[26],0.519 (active)
same,normalized growth,[27],0.637
same,normalized growth,[28],0.695
same,normalized growth,[29],0.643
same,normalized growth,[30],0.899
same,normalized growth,[31],0.305 (active)
same,normalized growth,[32],0.951
same,normalized growth,[33],0.735
same,normalized growth,[34],0.878 (active)
same,normalized growth,[35],0.603 (active)
same,normalized growth,[36],0.545
same,normalized growth,[37],0.835
same,normalized growth,[38],0.733 (active)
same,normalized growth,[39],0.784
same,normalized growth,[40],0.864 (active)
same,normalized growth,[41],0.506 (active)
same,normalized growth,[42],0.655 (active)
same,normalized growth,[43],0.767
same,normalized growth,[44],0.563 (active)
same,normalized growth,[45],0.704
same,normalized growth,[46],0.88 (active)
same,normalized growth,[47],0.719 (active)
same,normalized growth,[48],0.873 (active)
same,normalized growth,[49],0.894 (active)
same,normalized growth,[50],0.751
same,normalized growth,[51],0.893 (active)
same,normalized growth,[52],0.55 (active)
same,normalized growth,[53],0.846 (active)
same,normalized growth,[54],0.902
same,normalized growth,[55],0.702
same,normalized growth,[56],0.866 (active)
same,normalized growth,[57],0.709
same,normalized growth,[58],0.792
same,normalized growth,[59],0.54 (active)
same,normalized growth,[60],0.647
same,normalized growth,[61],0.883 (active)
same,normalized growth,[62],0.533 (active)
same,normalized growth,[63],0.449 (active)
same,normalized growth,[64],0.46 (active)
same,normalized growth,[65],0.893 (active)
same,normalized growth,[66],0.679 (active)
same,normalized growth,[67],0.894 (active)
same,normalized growth,[68],0.903
same,normalized growth,[69],0.918
same,normalized growth,[70],0.871 (active)
same,normalized growth,[71],0.86 (active)
CN(C)C/C=C(/c1ccc(Br)cc1)c1cccnc1,normalized growth,"locus YAL040C, strain CLN3, hits give low values",0.964
same,normalized growth,"locus YCL061C, strain MRC1 (second series), hits give low values",0.999
same,normalized growth,"locus YDR363W, strain ESC2, hits give low values",0.984
same,normalized growth,"locus YER002W, strain NOP16, hits give low values",0.992
same,normalized growth,"locus YMR307W, strain GAS1, hits give low values",1.02
same,normalized growth,"locus YNL175C, strain NOP13, hits give low values",0.975
same,normalized growth,"locus YNL197C, strain WHI3, hits give low values",1
same,normalized growth,"locus YNL224C, strain SQS1, hits give low values",1
same,normalized growth,"locus YNL322C, strain KRE1, hits give low values",0.926
same,normalized growth,"locus YOR083W, strain WHI5 (second series), hits give low values",0.994
same,normalized growth,"locus YPL055C, strain LGE1, hits give low values",0.997
same,normalized growth,"locus YPL241C, strain CIN2, hits give low values",0.998

# Source: PubChem BioAssay AID1159580 (chemical genetic matrix, 2015)
